According to the supplement of paper PMC8975748:
Where a name gives a salt, the structure may show the parent alone.

Each molecule was assayed on Saccharomyces cerevisiae BY4741 SeMeCo community (assay: z-score of subpopulation abundance vs DMSO median, subpopulation auxotrophic for HLM; higher = larger share of this subpopulation than in DMSO controls). Conditions: 10 µM; 24 h; SM minimal medium; subpopulation (auxotrophy): HLM.
Procedure: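 Fluorescent four-plasmid SeMeCo (self-establishing metabolically cooperating S. cerevisiae BY4741 community; plasmids pH-mRuby2, pL-mWasabi, pU-eCFP, pM-TagRFP657) was grown 24 h in minimal SM medium with each Selleck FDA-approved drug at 10 µM in 384-well plates. Cells were fixed and imaged by high-content confocal microscopy. For each auxotrophic subpopulation (and the prototroph), a z-score gives the deviation from the DMSO vehicle-control population median.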

Row | Structure (SMILES) | z-score of subpopulation abundance
1 | CCOC(=O)Nc1ccc(NCc2ccc(F)cc2)cc1N [Retigabine] | 0.18
2 | Nc1nc(N)nc(NC2CC2)n1 [Cyromazine] | 0.4
3 | CC[C@H]1CN2CC[C@]3(C(=O)Nc4ccccc43)[C@@H]2C[C@@H]1/C(=C\OC)C(=O)OC [Rhynchophylline] | 1.16
4 | COc1ccc2c3c([nH]c2c1)C(C)=NCC3 [Harmaline] | 2.63
5 | CN(C)[C@@H]1C(=O)C(C(N)=O)=C(O)[C@@]2(O)C(=O)C3=C(O)c4c(O)cccc4[C@@](C)(O)[C@H]3[C@H](O)[C@@H]12 [Oxytetracycline Dihydrate] | -0.22
6 | C[C@@H]1O[C@@H](O[C@H]2C[C@@H](O)[C@]3(CO)[C@H]4[C@H](O)C[C@]5(C)[C@@H](C6=CC(=O)OC6)CC[C@]5(O)[C@@H]4CC[C@]3(O)C2)[C@H](O)[C@H](O)[C@H]1O [Ouabain] | -0.79
7 | CC(C)(O)C(Cl)(Cl)Cl [Chlorobutanol] | -0.04
8 | Cn1cc(C2=C(c3cn(C4CCN(Cc5ccccn5)CC4)c4ccccc34)C(=O)NC2=O)c2ccccc21 | -1.27
9 | C=C(C)[C@H]1Cc2c(ccc3c2O[C@@H]2COc4cc(OC)c(OC)cc4[C@@H]2C3=O)O1 [Rotenone (Barbasco)] | 0.69
10 | COc1ccc(C=O)cc1 [p-Anisaldehyde] | -0.78
11 | CC[C@@H](C(N)=O)N1CCCC1=O [Levetiracetam] | 0.21
12 | CC(C)=CCOc1c2occc2cc2ccc(=O)oc12 [Imperatorin] | 1.2
13 | C=CCN1C[C@H](C(=O)N(CCCN(C)C)C(=O)NCC)C[C@@H]2c3cccc4[nH]cc(c34)C[C@H]21 [Cabergoline] | -0.2
14 | O=[N+]([O-])C(Br)(CO)CO [Bronopol] | -0.88
15 | C=C[C@H]1CN2CC[C@H]1C[C@H]2[C@H](O)c1ccnc2ccccc12 [Cinchonidine] | -0.4
16 | C[C@H]1O[C@H](O[C@H]2[C@H](O)[C@@H](O)[C@@H](O)[C@H](O)[C@@H]2O)[C@@H](N)C[C@@H]1NC(=N)C(=O)O [Kasugamycin hydrochloride] | -0.54
17 | COc1ccc2c(c1)[C@]13CCCC[C@@H]1[C@H](C2)N(C)CC3 [Dextromethorphan hydrobromide hydrate] | 0.03
18 | CN(C)C(=O)Oc1ccc[n+](C)c1 [Pyridostigmine Bromide] | 0.28
19 | C[N+](C)(C)CCCCCCCCCC[N+](C)(C)C [Decamethonium Bromide] | -0.27
20 | Cc1cc(O)ccc1Cl [Chlorocresol] | -0.58

Row | Structure (SMILES) | z-score of subpopulation abundance
21 | CCN(C)C(=O)Oc1cccc([C@H](C)N(C)C)c1 [Rivastigmine Tartrate] | 0.01
22 | CC(NC(C)(C)C)C(=O)c1cccc(Cl)c1 (stereo not given) [Amfebutamone (Bupropion) HCl] | 0.09
23 | CC1(C)SC2C(N)C(=O)N2C1C(=O)O (stereo not given) [6-Aminopenicillanic acid] | -0.43
24 | CNC1CC(N)C(O)C(OC2OC(CO)C(O)C3OC4(OC(C(N)CO)C(O)C(O)C4O)OC23)C1O (stereo not given) [Hygromycin B] | -0.02
25 | C[C@@H]1CC[C@H]2[C@@H](C)C(=O)O[C@@H]3O[C@@]4(C)CC[C@@H]1[C@]32OO4 [Artemisinin] | -0.69
26 | CN(C)C(=O)Oc1cccc([N+](C)(C)C)c1 [Neostigmine Bromide] | -0.52
27 | Oc1cccc2cccnc12 [8-Hydroxyquinoline] | -0.08
28 | CN1C(=O)COc2c(C(=O)NC3CN4CCC3CC4)cc(Cl)cc21 (stereo not given) [Azasetron HCl] | 1.29
29 | C[N+]1(C)[C@@H]2C[C@@H](OC(=O)[C@H](CO)c3ccccc3)C[C@H]1[C@@H]1O[C@@H]12 [Methscopolamine] | 0.13
30 | CN1c2ccccc2C(NCCCCCCC(=O)O)c2ccc(Cl)cc2S1(=O)=O (stereo not given) [Tianeptine sodium] | -0.48
31 | Oc1cc(Cl)ccc1Oc1ccc(Cl)cc1Cl [Triclosan] | 1.15
32 | COC(=O)C1=CCCN(C)C1 [Arecoline HBr] | 0.28
33 | COc1ccc(C(CN(C)C)C2(O)CCCCC2)cc1 (stereo not given) [Venlafaxine HCl] | -0.22
34 | C[N+]12CCC(CC1)C(OC(=O)C(O)(c1ccccc1)c1ccccc1)C2 (stereo not given) [Clidinium Bromide] | -0.26
35 | CN[C@@H]1[C@@H](O)[C@@H](O[C@@H]2[C@@H](O)[C@H](O[C@H]3O[C@H]([C@@H](C)O)[C@@H](O)[C@H](O)[C@H]3N)[C@@H](N)C[C@H]2N)OC[C@]1(C)O [Geneticin (G418 Sulfate)] | -0.13
36 | CC[N+](C)(CC)CCOC(=O)C(O)(c1ccccc1)c1ccccc1 [Methylbenactyzine Bromide] | -1.19
37 | CC[C@H]1[C@@H]2C[C@H]3[C@@H]4N(C)c5ccccc5[C@]45C[C@@H]([C@@H]2[C@H]5O)N3[C@@H]1O [Ajmaline] | -0.46
38 | NCCc1c[nH]c2ccc(O)cc12 [Serotonin HCl] | -0.77
39 | CCCCCCCCCCCCCCCC[n+]1ccccc1 [Cetylpyridinium Chloride] | 67.8
40 | CC(=O)O[C@H]1C[C@@H]2CC[C@@H]3[C@H](CC[C@@]4(C)[C@H]3C[C@H]([N+]3(C)CCCCC3)[C@@H]4OC(C)=O)[C@@]2(C)C[C@@H]1[N+]1(C)CCCCC1 [Pancuronium dibromide] | -0.05
